# Source: PubChem BioAssay (several laboratories)
# Bead autofluor = compound fluorescence in toxin protease inhibitor counterscreen; compound autofluorescence counterscreen, microsphere flow cytometry; stronger effect = higher value; AID 624483; fluorescence intensity (no concentration beside the values); 360,000 compounds, 3.1% hits; in the data active = fluorescence intensity above about 16000; inconclusive = no clear call, values can overlap the other calls
# Mtb FBA inh = Mtb FBA enzyme inhibitors, primary screen, biochemical, fluorescence, strain H37Rv. Fructose-bisphosphate aldolase (Mycobacterium tuberculosis (strain ATCC 25618 / H37Rv)), …. purified M. tuberculosis FBA, fluorescence read-out. inhibition, % at 1 µM. 360,000 compounds, 2.3% hits; in the data active = inhibition above about 27%
# Target sequence (P9WQA3 whole entry, looked up): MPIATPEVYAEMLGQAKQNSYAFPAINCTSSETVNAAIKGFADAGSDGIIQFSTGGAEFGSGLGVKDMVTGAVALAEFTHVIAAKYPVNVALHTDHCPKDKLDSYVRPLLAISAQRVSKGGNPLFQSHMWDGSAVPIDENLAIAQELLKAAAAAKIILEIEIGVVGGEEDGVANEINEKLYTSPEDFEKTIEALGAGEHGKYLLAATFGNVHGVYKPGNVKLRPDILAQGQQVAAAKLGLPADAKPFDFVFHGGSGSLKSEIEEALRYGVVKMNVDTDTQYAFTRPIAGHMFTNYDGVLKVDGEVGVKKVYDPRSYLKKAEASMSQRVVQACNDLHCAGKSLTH
# GDH-TPI counter = GDH-TPI coupling enzyme inhibitors, primary screen, artefact control for M. tuberculosis FBA inhibitor project, biochemical, absorbance, full deck | GDH-TPI coupled enzyme counterscreen, NADH absorbance | inhibition, % at 4.8 µM | 360,000 compounds, 1.2% hits | AID 588335, 2011; in the data active = inhibition above about 30%
# BoNT-A LC inh2 = BoNT/A light chain protease inhibitors, primary screen, biochemical, flow cytometry, MLPCN library | Botulinum neurotoxin type A light chain protease (Clostridium botulinum A str. ATCC 3502) | multiplex microsphere protease substrate cleavage | inhibition, % at 10 µM | 360,000 compounds, 0.17% hits
# Anthrax LF inh2 = Bacillus anthracis LF protease inhibitors, primary screen, biochemical, multiplex microsphere, MLPCN library; Lethal factor (Bacillus anthracis), P15917; multiplex microsphere protease cleavage assay; inhibition, % at 10 µM; 360,000 compounds, 0.12% hits; AID 588501, 2011
# BoNT F protease = BoNT/F light chain protease inhibitors, primary screen, biochemical, flow cytometry, MLPCN library | inhibition, % at 10 µM | Multiplex microsphere protease cleavage assay | 360,000 compounds, 0.22% hits; in the data active = inhibition above about 35%, passing the limit was not always enough; inconclusive = no clear call, values can overlap the other calls
# Hits are given with their value; 0 = inactive; ? = inconclusive; - = no result given; + = active, no number. An excerpt weighted towards active compounds, which were near 6.7% of everything screened. Cut-off read from the data, not from the text of the source, unless noted: active = inhibition above about 30%; inconclusive = no clear call, values can overlap the other calls; inactive = below that.
SMILES,Bead autofluor,Mtb FBA inh,GDH-TPI counter,BoNT-A LC inh2,Anthrax LF inh2,BoNT F protease
CN(C)N1C(=O)/C(=C/c2ccco2)SC1=Nc1ccccc1,0,0,40,0,0,?
COc1ccc(/C=N/NC(=O)c2ccco2)cc1OCc1ccccc1,-,0,39.5,-,-,-
O=C(NN1CCOCC1)c1cc(-c2ccccc2)nc2ccccc12,0,0,0,0,0,0
CCN1C=C(C(=O)OC)C(c2cccc(OC)c2OC)C(C(=O)OC)=C1,0,172,0,0,0,0
Cc1ccc(CNC(=O)CCC(=O)c2cccs2)cc1,22864,0,0,0,0,0
COc1ccc(NC(=O)C2CCN(C(=O)NCc3ccccc3)CC2)cc1,16148,0,0,0,0,0
COc1ccc(/C=N/NC2=NS(=O)(=O)c3ccccc32)cc1,0,0,44.1,0,0,0
COCCN1C=C(C(=O)OC)C(c2ccccc2Cl)C(C(=O)OC)=C1,0,+,0,0,0,0
CC(C)OC(=O)c1c(NC(=O)CCn2nnc3ccccc32)sc2c1CCCC2,20341,0,0,?,0,0
O=C(/C=C/c1ccco1)NC(=S)NNC(=O)c1ccco1,0,0,43,0,0,0
COc1ccc(NC(=S)Nc2ccc(OCc3ccccc3)cc2)cc1OC,0,0,0,0,0,0
CCOC(=O)c1c(C)[nH]c(C(=O)OCC(=O)Nc2cc(C)ccc2OC)c1C,0,0,0,0,0,0
O=C1CC(N2CCC(c3nc4ccccc4o3)CC2)C(=O)N1c1cc(Cl)cc(Cl)c1 (stereo not drawn),22844,0,0,0,0,0
CCOC(=O)c1sc(=S)n(C)c1NC(=O)c1ccccc1Cl,0,0,39.5,0,0,0
O=C(COC(=O)/C=C/c1ccccc1Cl)NC(=O)Cc1ccccc1,0,0,0,0,0,0
COc1ccc(Oc2c(C)oc3c(CN4CCOCC4)c(O)ccc3c2=O)cc1,0,0,0,0,0,0
CC(C)CNS(=O)(=O)c1ccc(CCC(=O)N2CCN(Cc3ccc4c(c3)OCO4)CC2)cc1,-,0,0,-,-,-
COc1cc(C(N)=O)cc(Br)c1OCc1ccccc1,0,0,0,0,0,0
Cc1cc(C)cc(Cn2c3ccc(NC(=S)NCc4ccccc4F)cc3c(=O)n2C)c1,0,0,0,0,0,0
CC1CCCN(CCC(=O)c2ccccc2)C1 (stereo not drawn),0,0,0,0,0,0
CCCCC1CCC(C(=O)NCc2ccc3c(c2)OCO3)CC1 (stereo not drawn),23610,0,0,0,0,0
COc1cccc(N2CCN(CC(=O)NCc3cccs3)CC2)c1,0,0,0,0,0,0
CC(C)(C)c1csc(CS(=O)(=O)c2ccccn2)n1,0,0,0,?,0,?
CCOC(=O)c1[nH]c2ccc(OC)cc2c1NC(=O)c1nonc1C,0,0,0,0,0,0
O=C(NNC(=S)NCc1ccco1)c1ccc(Cl)s1,0,0,31,0,0,0
SMILES,Bead autofluor,Mtb FBA inh,GDH-TPI counter,BoNT-A LC inh2,Anthrax LF inh2,BoNT F protease
COc1cc(/C=N/NC2=NS(=O)(=O)c3ccccc32)cc(OC)c1OC,0,0,0,0,0,0
O=C(NCc1cccc(Cl)c1)c1ccco1,22733,0,0,0,0,0
Cc1ccc(NC(=O)CSc2nnc(-c3ccncc3)n2C)cc1C,20661,0,0,?,0,0
CCCn1c(SCc2nc(-c3cccs3)no2)nnc1-c1ccncc1,21415,0,0,0,0,0
CCCCNS(=O)(=O)c1ccc(OCC(=O)OC)cc1,0,0,0,0,0,0
COc1ccc(Cl)cc1-c1cc(C(=O)N[C@H](C)c2ccccc2)[nH]n1,0,0,0,0,0,0
Cc1ccc(S(=O)(=O)N/N=C/c2ccccc2O)cc1[N+](=O)[O-],0,0,0,0,0,0
Cc1ccc(C)c(S(=O)(=O)C(C#N)c2nc3ccccc3nc2N2CCCC2)c1 (stereo not drawn),20606,0,0,0,0,0
COc1cc(OC)cc(C(=O)NC(=S)NCCc2ccccc2)c1,22614,0,0,0,0,0
COc1ccc(-c2nnc(SC(C)C(=O)Nc3nccs3)n2Cc2ccccc2)cc1OC (stereo not drawn),20588,0,0,0,0,0
COCCNC(=O)CSc1ccccc1C(=O)NC1CCSc2ccccc21 (stereo not drawn),0,0,0,0,0,0
O=c1c2ccccc2nc(SCc2cc(F)cc3c2OCOC3)n1Cc1ccco1,24180,0,0,0,0,0
Cc1cccc(C(=O)Nc2cc(OCc3cccc(F)c3)c(Cl)cc2Cl)c1,19656,0,0,?,0,0
CC1CCCCN1C(=O)c1cc(-c2ccc(Cl)c(Cl)c2)on1 (stereo not drawn),22609,0,0,?,0,0
CCN(CC)C(=O)CSc1nc(N)c(-c2ccccc2)c(=O)[nH]1,0,0,0,0,0,0
CC1(C)Cc2c(sc3nc(-c4cc5ccccc5o4)n(N)c(=O)c23)CO1,21859,0,0,?,0,0
C[C@H](CO)N1C[C@H](C)[C@@H](CN(C)S(=O)(=O)c2cccc(C#N)c2)OCc2cnnn2CCCC1=O,0,0,0,0,0,0
COc1ccccc1NC(=O)C1(c2ccccc2)CCCC1,0,0,0,0,0,0
CCN(Cc1ccccc1)c1ccc(/C=N/NC(=O)c2cccc(S(=O)(=O)N3CCOCC3)c2)cc1,0,0,43,0,0,0
Cc1ccc2nc(SCc3ccc([N+](=O)[O-])cc3)nc(C)c2c1,23313,0,0,?,0,0
O=C(NC1CCCCC1)N1CCN(C2CCCCC2)CC1,23605,0,0,0,0,0
COc1ccc(-c2nc3c(=O)n(C)c(=O)[nH]c3n2CCc2ccccc2)cc1,0,184,0,0,0,0
Cc1c(CCC(=O)NCCCCCC(=O)O)c(=O)oc2c(C)c3oc4c(c3cc12)CCCC4,0,0,0,0,0,0
CC1(C)Cc2c(c(N3CCOCC3)nc3sc4c(NCc5ccco5)nnnc4c23)CS1,0,0,0,0,0,0
O=C(CNS(=O)(=O)c1ccc(F)cc1)N1CCN(c2ccccc2)CC1,0,0,0,0,0,0
